Results: publication PMC5540273 (PLoS ONE, 2017)

The molecules below were run on T1, LKB1. Conditions: concentration: 1 μM, replicates: in singlicate; n = 1.
T1 construct: gene STK11
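Further: KINOMEscan kinase panel screen.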

Row | SMILES | %Inh [%]
1 | COc1ccc(Nc2nccc(N3CCC(NC(=O)Nc4cccc(OC)c4)C3)n2)cc1 (stereo not shown) [GSK1379742] | 0
2 | Cc1ccc(C)c(NC(=O)NC2CCN(c3ccnc(Nc4ccc(F)cc4)n3)C2)c1 (stereo not shown) [GSK1379720] | 2
3 | c1ccc(-c2n[nH]cc2Nc2ccnc3ccccc23)nc1 [GW694077] | 94
4 | COc1cc(Nc2nccc(N3CCC(NC(=O)Nc4cccc(C(C)=O)c4)C3)n2)cc(OC)c1OC (stereo not shown) [GSK1379753] | 0
5 | O=C(Nc1cccc(-c2nn3ncccc3c2-c2ccnc(Nc3ccccc3)n2)c1)c1c(F)cccc1F [GSK198271] | 3
6 | c1ccc(-c2cnc3nccnn23)cc1 [AH20685] | 0
7 | Cl.c1ccc(-c2ccc3c(Nc4ccc5[nH]ncc5c4)ccnc3c2)nc1 [GW440137] | 0
8 | Fc1ccc(-c2ncn(C3CCNCC3)c2-c2ccnc(Oc3ccc(-c4ccccc4)cc3)n2)cc1 [SB-245391] | 0
9 | Clc1ccc(-c2nn3ncccc3c2-c2ccnc(Nc3ccc4c(c3)OCCO4)n2)cc1 [GW829116] | 0
10 | Cc1ccc(F)c(C(=O)Nc2cccc(-c3nn4ccccc4c3-c3ccnc(Nc4cccc(F)c4)n3)c2)c1F [GSK361061] | 0
11 | CNC(=O)c1ccccc1Nc1nc(Nc2ccc(N3CCOCC3)cc2)ncc1Cl.Cl [GSK1576028] | 51
12 | Cc1cccc(Nc2nc(N[C@H]3CCNC3)ncc2C(N)=O)c1.Cl [GSK2197149] | 8
13 | CCn1c(-c2nonc2N)nc2c(C#CC(C)(C)O)nc(OC[C@H](N)c3ccccc3)cc21 [GSK943949] | 31
14 | COc1cc(Nc2ncc3c(C)nc(-c4cc5ccccc5[nH]4)n3n2)cc(OC)c1OC [GW869516] | 0
15 | Cl.NC(=O)c1cccc(Nc2nccc(Nc3ccc(Oc4c(Cl)cccc4Cl)c(Cl)c3)n2)c1 [GW659009] | 0
16 | Cl.c1ccc(-c2ccc3c(Nc4ccc5[nH]ccc5c4)ccnc3c2)nc1 [GW440138] | 0
17 | CN1CCN(CCCNc2nccc(-c3c(-c4ccc(F)cc4)nn4cc(C(F)(F)F)ccc34)n2)CC1 [GW621581] | 5
18 | O=C(Nc1n[nH]c2cc(-c3ccoc3)ccc12)C1CC1 [SB-738481] | 0
19 | COc1cccc(C2=C(Nc3ccc(Cl)c(C(=O)O)c3)C(=O)NC2=O)c1 [SB-390769] | 0

Row | SMILES | %Inh [%]
20 | COc1cccc(-c2ccc3c(NC(=O)C4CC4)n[nH]c3n2)c1 [SB-710903] | 0
21 | COc1cccc(NC(=O)NC2CCN(c3ccnc(Nc4cc(OC)c(OC)c(OC)c4)n3)C2)c1 (stereo not shown) [GSK1379763] | 2
22 | CN(C)S(=O)(=O)c1cc(-c2ccc3nccc(-c4cccc(S(N)(=O)=O)c4)c3c2)cnc1N [GSK1669921] | 0
23 | Cn1cc(-c2ccc3c(c2)CCN3C(=O)Cc2cccc(F)c2)c2c(N)ncnc21 [GSK2603358] | 0
24 | COc1ccc(CNC(=O)NC2CCN(c3ccnc(Nc4ccc(F)cc4)n3)CC2)cc1 [GSK1379788] | 4
25 | O=C(Nc1cccc(-c2nn3ccccc3c2-c2ccnc(Nc3cccc(F)c3)n2)c1)c1c(F)ccc(F)c1Cl [GSK357952] | 0
26 | Cl.Cl.NCC(NCc1ccc(-c2ccnc3[nH]ccc23)s1)c1ccccc1 (stereo not shown) [GSK1321565] | 82
27 | CCc1ccc(-c2ccc3c(c2)-c2c(cnn2C)S(=O)(=O)N3C)cc1 | 29
28 | O=C(O)C(F)(F)F.O=C(O)C(F)(F)F.O=c1[nH]ccc2nc(N[C@@H]3CCCNC3)nc(Nc3ccc(S(=O)(=O)N4CCOCC4)cc3)c12 [GSK2177277] | 92.1
29 | Cc1occc1-c1ncc(OC[C@@H](N)Cc2c[nH]c3ccccc23)cc1-c1ccc2[nH]nc(C)c2c1.O=C(O)C(F)(F)F [GSK682037] | 0
30 | COCCOCCOc1cc2ncc3c4ccc(C#N)cc4[nH]c3c2cc1OC | 15
31 | CN(C)Cc1ccc(-c2ccc3c(Nc4ccc(Oc5ccccn5)cc4)ccnc3c2)o1 [GW567148] | 0
32 | Cc1ccc(C(=O)N2CC[C@@H](O)C2)cc1-n1c(C)cc(OCc2ccc(F)cc2F)c(Br)c1=O | 36
33 | Cn1cc(-c2[nH]c3cc(NC(=O)[C@H](N)C4CCCCC4)cc4c3c2C=NNC4=O)cn1 | 94.3
34 | COc1cc(Nc2nccc(-c3c(-c4cccc(NC(=O)c5c(F)cccc5F)c4)nn4ncccc34)n2)cc(OC)c1OC [GSK327238] | 0
35 | CC(=O)Nc1nc2cnc(Nc3cc(NC(=O)c4cccc(C5(C#N)CC5)c4Cl)ccc3C)nc2s1 | 0
36 | Cc1ccc(C(=O)Nc2ccc(Nc3ccnc4cc(-c5nccs5)ccc34)cc2O)cc1.Cl [GW494702] | 0
37 | Nc1ncc(-c2cccnc2)c2scc(-c3ccc4c(c3)CCN4C(=O)Cc3ccccc3)c12 [GSK683281] | 10
